About 79,000 compounds went through this panel and 15% of them were active in at least one assay; those are over-represented in the sample as a whole. Calls of active or inactive are those of the source. Cut-off read from the data, not from the text of the source: active = growth inhibition above about 70%; inactive = the rest.
Legend:
[1] = NCI Yeast Anticancer Drug Screen. Data for the wt2 strain (AID 169);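 note: 0% = growth of vehicle-treated yeast cultures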; settings: S. cerevisiae wt2 strain growth inhibition, active compounds read high
How it was run: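 Treated yeast vs. vehicle-treated yeast: growth inhibition determined.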

[2] = NCI Yeast Anticancer Drug Screen. Data for the mlh1 strain (AID 171);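 note: 0% = growth of vehicle-treated control cultures of the same strain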; settings: S. cerevisiae mlh1 strain growth inhibition, active compounds read high
How it was run: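 A yeast strain with a defined genetic lesion serves as the test organism. Cultures receive compound or vehicle, and growth is measured.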

[3] = NCI Yeast Anticancer Drug Screen. Data for the sgs1 strain (AID 173);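 note: 0% = growth of vehicle-only control cultures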; settings: S. cerevisiae sgs1 mutant, active compounds read high
How it was run: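 A genetically defined yeast mutant is incubated with the test compound, and its growth is compared to that of the same strain given vehicle.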

[4] = NCI Yeast Anticancer Drug Screen. Data for the mlh1 rad18 strain (AID 175); settings: S. cerevisiae mlh1 rad18 strain growth inhibition, active compounds read high
How it was run: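 Steps: expose repair-defective yeast to compound; measure growth; express inhibition against vehicle-treated controls.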

[5] = NCI Yeast Anticancer Drug Screen. Data for the rad18 strain (AID 177); settings: S. cerevisiae rad18 mutant growth inhibition, active compounds read high
How it was run: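 Measured value is growth inhibition of a yeast strain bearing a DNA repair alteration, referenced to vehicle-treated cells.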

[6] = NCI Yeast Anticancer Drug Screen. Data for the rad52 strain (AID 147);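 note: 0% = growth of vehicle-treated control cultures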; settings: S. cerevisiae rad52 mutant growth inhibition, active compounds read high
How it was run: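 Here a repair-compromised yeast strain receives each compound; its growth is then quantified and normalised to vehicle-only controls.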

[7] = NCI Yeast Anticancer Drug Screen. Data for the wt1 strain (AID 149);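 note: 0% = growth of vehicle-treated wt1 cultures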; settings: S. cerevisiae wt1 strain (SPY 50644) growth inhibition, active compounds read high
How it was run: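 Measured: growth of wt1 yeast under compound versus vehicle treatment, reported as inhibition.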

[8] = NCI Yeast Anticancer Drug Screen. Data for the rad50EPP+ strain (AID 151);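 note: 0% = growth of vehicle-treated control cultures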; settings: S. cerevisiae rad50 mutant strain, active compounds read high
How it was run: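 Read-out is yeast growth inhibition relative to vehicle; cells used were the rad50EPP+ strain.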

[9] = NCI Yeast Anticancer Drug Screen. Data for the mgt1 strain (AID 153); settings: S. cerevisiae mgt1 mutant growth inhibition, active compounds read high
How it was run: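 Measured: inhibition of mgt1 yeast growth by compound, normalized to vehicle-treated cultures.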

[10] = NCI Yeast Anticancer Drug Screen. Data for the rad50 strain (AID 155);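 note: 0% = growth of vehicle-only cultures of the same strain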; settings: S. cerevisiae rad50 strain growth inhibition, active compounds read high
How it was run: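 Growth of the mutant yeast was measured after compound exposure and referenced to vehicle-treated cultures.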

[11] = NCI Yeast Anticancer Drug Screen. Data for the mec2-1 strain (AID 157); settings: S. cerevisiae mec2-1 strain, active compounds read high
How it was run: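 Using mec2-1 yeast: add compound, measure growth, express inhibition versus vehicle-treated cultures.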

[12] = NCI Yeast Anticancer Drug Screen. Data for the rad14 strain (AID 159);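 note: 0% = growth of vehicle-treated control cultures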; settings: S. cerevisiae rad14 strain growth inhibition, active compounds read high
How it was run: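 Here, inhibition of yeast growth was measured after compound exposure, using a strain with a genetic defect in DNA damage repair and vehicle-treated cultures as the reference.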

[13] = NCI Yeast Anticancer Drug Screen. Data for the sgs1 mgt1 strain (AID 161);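 note: 0% = growth of cultures given vehicle only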; settings: S. cerevisiae sgs1 mgt1 strain, active compounds read high
How it was run: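 This yeast growth screen uses a strain with defined DNA-repair lesions; compound-treated growth is compared with vehicle-treated growth.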

[14] = NCI Yeast Anticancer Drug Screen. Data for the CLN2oe strain (AID 163);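 note: 0% = growth of vehicle-only control cultures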; settings: S. cerevisiae CLN2oe strain, active compounds read high
How it was run: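 Whole-cell yeast growth assay. A strain engineered for altered cell-cycle control received compound, and inhibition relative to vehicle-treated cultures was recorded.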

[15] = NCI Yeast Anticancer Drug Screen. Data for the cln2 rad14 strain (AID 165);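 note: 0% = growth equal to vehicle treated cultures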; settings: S. cerevisiae cln2 rad14 strain, active compounds read high
How it was run: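 Yeast strain cln2 rad14, bearing defects in cell cycle control and DNA repair, serves as the test system; values reflect growth inhibition compared with vehicle.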

[16] = NCI Yeast Anticancer Drug Screen. Data for the bub3 strain (AID 167); settings: S. cerevisiae bub3 mutant strain, active compounds read high
How it was run: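 Whole-cell yeast assay. The mutant strain was incubated with compounds, and growth inhibition was determined by comparison with vehicle-treated cells.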

[17] = at 5.0 µM (retest, dose inferred, filed as 0.5)
[18] = at 50.0 µM (retest, dose inferred, filed as 5.0)

Measured: growth inhibition

CSC(=S)N/N=C/c1ccccc1
inactive: [1]; at 1.2 µM -2% | [1]; at 3.7 µM 2% | [1]; at 11.0 µM 16% | [1]; at 33.0 µM 28% | [1]; at 100.0 µM 37% | [2]; at 1.2 µM 1% | [2]; at 3.7 µM 3% | [2]; at 11.0 µM 25% | [2]; at 33.0 µM 26% | [2]; at 100.0 µM 37% | [3]; at 1.2 µM 0% | [3]; at 3.7 µM 5% | [3]; at 11.0 µM 21% | [3]; at 33.0 µM 44% | [3]; at 100.0 µM 55% | [4]; [17] 48% | [5]; at 1.2 µM 23% | [5]; at 3.7 µM 55%
active: [4]; [18] 85% | [4]; at 50.0 µM 89.5% | [5]; at 11.0 µM 86% | [5]; at 33.0 µM 86% | [5]; at 100.0 µM 81%

CC1=CN2C(c3ccccc3)=NON(c3ccc(C)cn3)C2C=C1 (stereo unspecified)
inactive: [6]; at 1.2 µM 2% | [6]; at 3.7 µM 4% | [6]; at 11.0 µM -3% | [6]; at 33.0 µM 1% | [6]; at 100.0 µM -7% | [7]; at 1.2 µM -3% | [7]; at 3.7 µM -3% | [7]; at 11.0 µM -3% | [7]; at 33.0 µM -3% | [7]; at 100.0 µM -5% | [8]; at 1.2 µM 6% | [8]; at 3.7 µM 1% | [8]; at 11.0 µM 0% | [8]; at 33.0 µM -2% | [8]; at 100.0 µM -11% | [9]; at 1.2 µM -2% | [9]; at 3.7 µM 0% | [9]; at 11.0 µM -2% | [9]; at 33.0 µM -1% | [9]; at 100.0 µM -3% | [10]; at 1.2 µM 6% | [10]; at 3.7 µM 2% | [10]; [17] -5% | [10]; at 11.0 µM -6% | [10]; at 33.0 µM 1% | [10]; [18] 12% | [10]; at 50.0 µM -4.35% | [10]; at 100.0 µM -11% | [11]; at 1.2 µM -3% | [11]; at 3.7 µM -2% | [11]; [17] -24% | [11]; at 11.0 µM -3% | [11]; at 33.0 µM -2% | [11]; [18] -21% | [11]; at 50.0 µM 19.8% | [11]; at 100.0 µM -4% | [12]; at 1.2 µM 4% | [12]; at 3.7 µM 0% | [12]; at 11.0 µM -4% | [12]; at 33.0 µM -2% | [12]; at 100.0 µM -9% | [13]; [17] -15% | [13]; [18] 20% | [13]; at 50.0 µM 18% | [14]; at 1.2 µM 2% | [14]; at 3.7 µM -2% | [14]; at 11.0 µM -4% | [14]; at 33.0 µM -2% | [14]; at 100.0 µM -7% | [15]; [17] -23% | [15]; [18] -17% | [15]; at 50.0 µM -12.7% | [16]; at 1.2 µM -2% | [16]; at 3.7 µM -2% | [16]; [17] -25% | [16]; at 11.0 µM -6% | [16]; at 33.0 µM -4% | [16]; [18] 10% | [16]; at 50.0 µM 46% | [16]; at 100.0 µM -4% | [1]; at 1.2 µM -7% | [1]; at 3.7 µM -7% | [1]; at 11.0 µM -10% | [1]; at 33.0 µM -13% | [1]; at 100.0 µM -7% | [2]; at 1.2 µM 0% | [2]; at 3.7 µM -2% | [2]; at 11.0 µM -3% | [2]; at 33.0 µM -1% | [2]; at 100.0 µM -4% | [3]; at 1.2 µM -23% | [3]; at 3.7 µM -16% | [3]; at 11.0 µM -2% | [3]; at 33.0 µM -7% | [3]; at 100.0 µM 2% | [4]; [17] -15% | [4]; [18] 50% | [4]; at 50.0 µM 1.65% | [5]; at 1.2 µM 3% | [5]; at 3.7 µM 3% | [5]; at 11.0 µM -1% | [5]; at 33.0 µM 1% | [5]; at 100.0 µM -7%
